Source: PubChem BioAssay (NCATS)
Records with an inconclusive call do not appear. A call without a number means that no potency is given here. Activity calls are given as the source filed them. Unless noted, calls follow the shape of the dose curve; as a rule, active = well fitted curve in the direction sought with a large enough effect; inconclusive = small, poorly fitted or top-dose-only effect, or another doubt; inactive = no such curve, though single readings can be large; an effect the other way counts as inactive or inconclusive.

Legend:
[1] = S16 Schwann cell PMP22 intronic element firefly luciferase assay (AID 624032); details: S16 rat Schwann cells, PMP22 element FLuc, 24 h; series mostly up to 57.5 µM; also: nearly all actives have a fitted effect of over 30% in size
In short: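 Luciferase reporter of PMP22 intronic-element expression in stably transfected S16 rat Schwann cells, read by ONE-Glo luminescence after 24 h compound exposure at 37 C. Activity scaled between DMSO (0%) and positive-control PTC124; concentration-effect curves quality-classified.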

[2] = biological target: Luciferin 4-monooxygenase (Photinus pyralis) (UniProt P08659); experiment: Biochemical firefly luciferase enzyme assay for NPC (AID 624030);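 also: purified P. pyralis luciferase at 10 nM with luciferin and ATP substrate; nearly all actives have a fitted effect of over 70% in size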; details: purified P. pyralis luciferase, luminescence, 5 min; series mostly up to 58.6 µM
Luciferin 4-monooxygenase (Photinus pyralis), sequence (P08659 whole entry, looked up): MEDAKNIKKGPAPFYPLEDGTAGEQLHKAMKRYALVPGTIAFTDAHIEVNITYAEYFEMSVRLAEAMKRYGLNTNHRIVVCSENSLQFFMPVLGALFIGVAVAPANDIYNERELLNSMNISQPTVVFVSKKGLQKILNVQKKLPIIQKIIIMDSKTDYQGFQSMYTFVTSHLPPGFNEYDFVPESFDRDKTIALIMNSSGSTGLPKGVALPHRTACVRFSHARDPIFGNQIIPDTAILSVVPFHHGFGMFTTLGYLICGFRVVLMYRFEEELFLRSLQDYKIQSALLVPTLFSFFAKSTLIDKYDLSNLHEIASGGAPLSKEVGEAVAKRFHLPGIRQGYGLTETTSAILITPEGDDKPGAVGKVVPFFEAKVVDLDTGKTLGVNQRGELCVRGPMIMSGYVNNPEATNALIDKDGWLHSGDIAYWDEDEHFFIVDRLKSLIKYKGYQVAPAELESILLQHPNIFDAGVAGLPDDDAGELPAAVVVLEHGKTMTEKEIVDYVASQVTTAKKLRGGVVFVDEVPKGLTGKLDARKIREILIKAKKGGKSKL
In short: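 Direct inhibition of firefly luciferase enzyme (10 nM final, 50 mM Tris Acetate) assessed by luminescence within 5 minutes. Percent activity scaled between DMSO and PTC124 positive control, with concentration-effect curves classified by fit quality and response.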

[3] = S16 Schwann cell PMP22 intronic element beta-lactamase assay (AID 624044; calls by dose curve; also: nearly all actives have a fitted effect of over 15% in size); details: S16 rat Schwann cells, PMP22 element beta-lactamase FRET, 24 h; series mostly up to 38.3 µM
In short: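 Rat S16 Schwann cells with beta-Lac driven by a PMP22 intronic element, compound-treated 24 h at 37 °C. LiveBLAzer FRET B/G read: 460 nm normalized to potassium clavulanate vs DMSO; 535 nm FRET as viability; concentration-effect curves classified.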

[4] = biological target: Glutaminase kidney isoform, mitochondrial (Homo sapiens) (UniProt O94925); experiment: qHTS for Inhibitors of Glutaminase (GLS): LOPAC Validation (AID 624146); details: glutaminase enzyme activity inhibition; series mostly up to 46.1 µM;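 also: glutamate product detected by oxidase and peroxidase coupled Amplex red fluorescence gain; nearly all actives have a fitted effect of over 60% in size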
Glutaminase kidney isoform, mitochondrial (Homo sapiens), sequence (O94925 whole entry, looked up, canonical isoform): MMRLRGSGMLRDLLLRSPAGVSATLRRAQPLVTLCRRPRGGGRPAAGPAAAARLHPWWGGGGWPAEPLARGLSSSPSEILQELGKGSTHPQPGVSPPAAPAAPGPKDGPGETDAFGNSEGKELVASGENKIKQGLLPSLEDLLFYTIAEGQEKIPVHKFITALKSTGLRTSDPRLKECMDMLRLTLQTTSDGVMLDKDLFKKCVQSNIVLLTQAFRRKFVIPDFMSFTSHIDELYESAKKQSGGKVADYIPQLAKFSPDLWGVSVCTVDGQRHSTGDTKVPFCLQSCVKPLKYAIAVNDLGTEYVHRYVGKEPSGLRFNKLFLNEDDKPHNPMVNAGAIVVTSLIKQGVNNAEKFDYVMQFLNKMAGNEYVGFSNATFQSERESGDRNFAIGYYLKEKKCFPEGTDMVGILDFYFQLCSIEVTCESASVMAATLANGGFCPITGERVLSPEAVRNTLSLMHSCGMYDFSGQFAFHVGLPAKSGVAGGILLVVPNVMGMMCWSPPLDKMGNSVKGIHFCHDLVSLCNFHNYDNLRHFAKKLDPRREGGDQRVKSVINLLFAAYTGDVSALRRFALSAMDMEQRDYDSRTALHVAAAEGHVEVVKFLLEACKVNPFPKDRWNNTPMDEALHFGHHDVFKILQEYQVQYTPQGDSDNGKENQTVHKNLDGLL
In short: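 Compounds were pin-transferred onto hKGA, after which L-glutamine (1 mM solution) and a detection mix of glutamate oxidase, HRP and Amplex Red were added. Initial and 30 min RT fluorescence reads were collected.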

[5] = qHTS of Trypanosoma Brucei Inhibitors: LOPAC Validation (AID 624147); details: purified enzyme assay, luminescence, 45 min; series mostly up to 57.5 µM
In short: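 ADP (130 uM final) triggers the TbPYK reaction after compound addition; incubation is 45 min at room temperature. Kinase-Glo Plus is then added and luminescence imaged. Normalized data are fitted to concentration-effect curves.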

[6] = biological target: Glucagon-like peptide 1 receptor (Homo sapiens) (UniProt P43220); experiment: qHTS of GLP-1 Receptor Agonists: LOPAC Validation (AID 624148); details: GLP-1R agonist cell assay; series mostly up to 46.1 µM;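 also: luminescence from a luciferase reporter switched on by cAMP; higher luminescence signal means agonism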
Glucagon-like peptide 1 receptor (Homo sapiens), sequence (P43220 whole entry, looked up): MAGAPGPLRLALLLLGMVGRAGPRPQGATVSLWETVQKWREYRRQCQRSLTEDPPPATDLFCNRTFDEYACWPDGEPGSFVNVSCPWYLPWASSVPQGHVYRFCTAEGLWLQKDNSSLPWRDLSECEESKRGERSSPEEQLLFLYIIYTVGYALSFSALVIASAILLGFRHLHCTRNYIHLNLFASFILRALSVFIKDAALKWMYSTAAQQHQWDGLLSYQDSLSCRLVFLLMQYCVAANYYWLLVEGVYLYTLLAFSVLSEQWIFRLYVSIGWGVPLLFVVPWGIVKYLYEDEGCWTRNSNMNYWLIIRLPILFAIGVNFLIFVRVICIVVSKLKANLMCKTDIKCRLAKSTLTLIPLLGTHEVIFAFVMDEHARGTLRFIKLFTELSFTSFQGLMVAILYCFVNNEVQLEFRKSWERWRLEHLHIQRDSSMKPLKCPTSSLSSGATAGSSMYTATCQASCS
In short: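 Agonism scored as increased luciferase luminescence driven by cAMP in HEK293 clones carrying GLP-1R. Cells settled 12 hours, received compound for 4-6 hr at 37 deg C, 5% CO2, and were read after 12 min detection reagent at RT.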

[7] = qHTS of Nrf2 Activators: LOPAC Validation (AID 624149); details: Nrf2/ARE reporter cell assay; series mostly up to 46.1 µM
In short: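 Luminescence read-out of ARE-luciferase activation: AREc32_Fluc cells treated with compounds for 24 hr at 37 deg C, then lysed with Steady-Glo for 30 min at room temperature before reading.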

[8] = HTS Assay for Allosteric Antagonists of the Human D2 Dopamine Receptor: Hit Validation in HTRF (AID 624455); details: Cells stably expressing D1 dopamine receptor, inhibition mode; series mostly up to 46.1 µM;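 also: stable D1 dopamine receptor cell line scored for blocking the D1 response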
In short: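 First, antagonism was screened by calcium flux in a force-coupled, inducible Hek293 Trex D2 line challenged with EC80 dopamine. Hits then went into an HTRF assay in cells stably expressing D1, testing inhibition of the D1 response.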

With `CN=C(NC#N)NCCSCc1nc[nH]c1C` as the compound, how does the Potency [1] read?
The Potency was “inactive”.

With `CN(C)CCc1c[nH]c2cccc(OP(=O)(O)O)c12` as the compound, how does the Potency [2] read?
The Potency was “inactive”.

Which Potency [2] does the source give for `COC(=O)C(Cl)C(=O)OC` here?
The Potency was “inactive”.

With `CCN[C@@H](C)Cc1cccc(C(F)(F)F)c1` as the compound, how does the Potency [2] read?
Its Potency is “inactive”.

For `C[C@]12CC[C@@H]3c4ccc(OC(=O)N(CCCl)CCCl)cc4CC[C@H]3[C@@H]1CC[C@@H]2OP(=O)(O)O`, which Potency [2] is on record?
The Potency was “inactive”.

For `CCc1cc2c(s1)-n1c(C)nnc1CN=C2c1ccccc1Cl`, which Potency [2] is on record?
Its Potency is “inactive”.

Which Potency [2] does the source give for `Clc1cccc(SC2CCNCC2)n1` here?
Its Potency is “inactive”.

And the outcome [3]?
The outcome was “inactive”.

With `CCCN(CCC)C(=O)Cc1c(-c2ccc(Cl)cc2)nc2ccc(Cl)cn12` as the compound, how does the Potency [2] read?
Its Potency is “inactive”.

For `NC(=O)CC[C@@H]1NC(=O)[C@H](Cc2ccccc2)NC(=O)[C@H](Cc2ccc(O)cc2)NC(=O)[C@@H](N)CSSC[C@@H](C(=O)N2CCC[C@H]2C(=O)N[C@@H](CCCN=C(N)N)C(=O)NCC(N)=O)NC(=O)[C@H](CC(N)=O)NC1=O`, which Potency [1] is on record?
Its Potency is “inactive”.

With `CC(C)COC(=O)c1ccc(N)cc1` as the compound, how does the Potency [1] read?
Its Potency is “inactive”.

With `C=CCc1ccc(O)c(OC)c1` as the compound, how does the Potency [1] read?
The Potency was “inactive”.

For `C[C@H](N)C(=O)c1ccccc1`, which Potency [2] is on record?
The Potency was “inactive”.

For `CNCC(=O)c1ccc(O)c(O)c1`, which Potency [2] is on record?
Its Potency is “inactive”.

With `COc1cc(CCN)cc(OC)c1OC` as the compound, how does the Potency [2] read?
Its Potency is “inactive”.

For `C[C@]12CCC(=O)C=C1CC[C@@H]1[C@H]3CC[C@](C)(O)[C@@]3(C)CC[C@@H]12`, which Potency [2] is on record?
The Potency was “inactive”.

What does the source list for `CN1C(=O)C(O)N=C(c2ccccc2)c2cc(Cl)ccc21` (configuration not stated)?
Potency [2]: inactive; Potency [1]: inactive; outcome [3]: inactive

What does the source list for `COc1ccc2c(c1OC)C(=O)O[C@H]2[C@@H]1c2cc3c(cc2CCN1C)OCO3`?
Potency [2]: inactive; Potency [1]: inactive; outcome [3]: inactive; Potency [4]: inactive; outcome [5]: inactive; outcome [6]: inactive; outcome [7]: inactive; Potency [8]: inactive
